Here are results for 2 compounds from ChEMBL document CHEMBL1961873, “Compounds: GSK PKIS; Assays: Nanosyn kinase panel” (2012).

Assay [1] has as its target Protein kinase C gamma type (Homo sapiens) (UniProt P05129). Particulars: at 1 µM.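 Further: each value is an averaged percent inhibition of the enzyme.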
Assay [2] has as its target T1, Protein kinase C iota type (Homo sapiens) (UniProt P41743).
T1 sequence (whole entry): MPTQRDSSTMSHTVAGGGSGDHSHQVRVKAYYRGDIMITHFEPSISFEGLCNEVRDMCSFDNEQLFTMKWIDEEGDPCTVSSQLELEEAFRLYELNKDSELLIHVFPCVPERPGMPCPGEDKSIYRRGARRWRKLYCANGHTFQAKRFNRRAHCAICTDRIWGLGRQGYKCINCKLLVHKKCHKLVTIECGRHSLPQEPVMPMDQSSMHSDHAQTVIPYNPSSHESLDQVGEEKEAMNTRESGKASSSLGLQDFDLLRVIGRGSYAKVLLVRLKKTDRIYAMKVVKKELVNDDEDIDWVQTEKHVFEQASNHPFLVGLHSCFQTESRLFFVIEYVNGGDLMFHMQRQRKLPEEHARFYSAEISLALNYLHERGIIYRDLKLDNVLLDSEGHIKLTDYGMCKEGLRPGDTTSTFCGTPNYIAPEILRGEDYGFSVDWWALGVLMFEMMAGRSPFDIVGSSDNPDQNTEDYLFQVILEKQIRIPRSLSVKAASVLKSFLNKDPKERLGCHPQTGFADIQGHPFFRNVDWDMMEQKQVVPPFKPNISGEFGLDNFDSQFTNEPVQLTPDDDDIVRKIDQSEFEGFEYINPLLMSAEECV
Particulars: at 0.1 µM.

Assay [3] addresses T1, Protein kinase C iota type (Homo sapiens). Particulars: at 1 µM.
Assay [4] deals with Protein kinase C theta type (Homo sapiens) (UniProt Q04759). The settings on record: at 0.1 µM.
For assay [5] the target is unchanged. Particulars: at 1 µM.
Assay [6] deals with Protein kinase C beta type (Homo sapiens) (UniProt P05771). The settings on record: at 0.1 µM.
For assay [7] the target is unchanged. The settings on record: at 1 µM.
Assay [8] deals with T2, Serine/threonine-protein kinase D1 (Homo sapiens) (UniProt Q15139).
T2 sequence (whole entry): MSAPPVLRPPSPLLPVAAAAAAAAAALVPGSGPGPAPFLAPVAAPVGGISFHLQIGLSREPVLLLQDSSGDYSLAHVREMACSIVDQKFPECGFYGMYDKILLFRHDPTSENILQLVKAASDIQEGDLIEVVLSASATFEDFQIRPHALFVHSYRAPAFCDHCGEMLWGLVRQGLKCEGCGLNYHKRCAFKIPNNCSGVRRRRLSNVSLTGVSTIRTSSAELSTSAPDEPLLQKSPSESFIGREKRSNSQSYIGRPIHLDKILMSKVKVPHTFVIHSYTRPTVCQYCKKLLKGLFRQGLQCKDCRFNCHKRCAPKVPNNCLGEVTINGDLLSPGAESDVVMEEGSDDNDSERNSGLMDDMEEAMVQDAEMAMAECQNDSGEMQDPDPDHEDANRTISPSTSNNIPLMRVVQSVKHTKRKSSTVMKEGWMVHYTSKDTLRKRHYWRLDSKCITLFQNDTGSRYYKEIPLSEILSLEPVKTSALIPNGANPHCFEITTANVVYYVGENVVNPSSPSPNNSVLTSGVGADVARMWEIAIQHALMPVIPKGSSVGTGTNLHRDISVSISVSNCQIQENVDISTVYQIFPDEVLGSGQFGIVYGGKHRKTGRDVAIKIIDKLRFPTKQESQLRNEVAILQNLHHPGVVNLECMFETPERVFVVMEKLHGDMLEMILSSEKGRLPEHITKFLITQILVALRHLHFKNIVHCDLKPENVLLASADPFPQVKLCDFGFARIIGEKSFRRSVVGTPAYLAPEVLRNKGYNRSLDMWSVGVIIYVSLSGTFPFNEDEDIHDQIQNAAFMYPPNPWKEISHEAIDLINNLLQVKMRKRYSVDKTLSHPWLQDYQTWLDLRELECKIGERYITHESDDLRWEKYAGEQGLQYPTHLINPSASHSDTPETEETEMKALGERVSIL
The settings on record: at 0.1 µM.

The target of assay [9] is T2, Serine/threonine-protein kinase D1 (Homo sapiens). Particulars: at 1 µM.
In assay [10] the target is T3, Serine/threonine-protein kinase D2 (Homo sapiens) (UniProt Q9BZL6).
T3 sequence (whole entry): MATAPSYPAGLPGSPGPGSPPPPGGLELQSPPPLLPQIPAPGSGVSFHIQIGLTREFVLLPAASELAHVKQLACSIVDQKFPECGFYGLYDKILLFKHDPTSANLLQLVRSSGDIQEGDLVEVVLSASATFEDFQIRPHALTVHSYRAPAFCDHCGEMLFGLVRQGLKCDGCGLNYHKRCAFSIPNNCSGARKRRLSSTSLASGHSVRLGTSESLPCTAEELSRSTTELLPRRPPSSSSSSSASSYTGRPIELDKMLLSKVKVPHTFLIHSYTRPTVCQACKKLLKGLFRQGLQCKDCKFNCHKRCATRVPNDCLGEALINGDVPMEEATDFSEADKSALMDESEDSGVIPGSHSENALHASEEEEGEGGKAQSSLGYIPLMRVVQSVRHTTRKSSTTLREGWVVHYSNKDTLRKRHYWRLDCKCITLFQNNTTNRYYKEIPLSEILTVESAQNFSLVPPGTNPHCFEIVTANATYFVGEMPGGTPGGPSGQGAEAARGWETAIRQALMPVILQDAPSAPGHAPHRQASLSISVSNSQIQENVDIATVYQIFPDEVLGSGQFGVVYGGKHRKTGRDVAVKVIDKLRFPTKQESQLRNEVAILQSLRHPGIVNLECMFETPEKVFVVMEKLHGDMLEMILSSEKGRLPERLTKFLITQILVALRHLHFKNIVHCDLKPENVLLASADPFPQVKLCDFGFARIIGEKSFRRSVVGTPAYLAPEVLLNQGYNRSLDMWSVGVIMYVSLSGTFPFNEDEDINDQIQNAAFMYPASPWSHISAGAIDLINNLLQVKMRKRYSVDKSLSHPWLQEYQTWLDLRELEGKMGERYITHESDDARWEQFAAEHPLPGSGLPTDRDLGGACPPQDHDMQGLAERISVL
The settings on record: at 0.1 µM.

The target in assay [11] is T3, Serine/threonine-protein kinase D2 (Homo sapiens). Particulars: at 1 µM.
Assay [12] addresses T4, Serine/threonine-protein kinase D3 (Homo sapiens) (UniProt O94806).
T4 sequence (whole entry): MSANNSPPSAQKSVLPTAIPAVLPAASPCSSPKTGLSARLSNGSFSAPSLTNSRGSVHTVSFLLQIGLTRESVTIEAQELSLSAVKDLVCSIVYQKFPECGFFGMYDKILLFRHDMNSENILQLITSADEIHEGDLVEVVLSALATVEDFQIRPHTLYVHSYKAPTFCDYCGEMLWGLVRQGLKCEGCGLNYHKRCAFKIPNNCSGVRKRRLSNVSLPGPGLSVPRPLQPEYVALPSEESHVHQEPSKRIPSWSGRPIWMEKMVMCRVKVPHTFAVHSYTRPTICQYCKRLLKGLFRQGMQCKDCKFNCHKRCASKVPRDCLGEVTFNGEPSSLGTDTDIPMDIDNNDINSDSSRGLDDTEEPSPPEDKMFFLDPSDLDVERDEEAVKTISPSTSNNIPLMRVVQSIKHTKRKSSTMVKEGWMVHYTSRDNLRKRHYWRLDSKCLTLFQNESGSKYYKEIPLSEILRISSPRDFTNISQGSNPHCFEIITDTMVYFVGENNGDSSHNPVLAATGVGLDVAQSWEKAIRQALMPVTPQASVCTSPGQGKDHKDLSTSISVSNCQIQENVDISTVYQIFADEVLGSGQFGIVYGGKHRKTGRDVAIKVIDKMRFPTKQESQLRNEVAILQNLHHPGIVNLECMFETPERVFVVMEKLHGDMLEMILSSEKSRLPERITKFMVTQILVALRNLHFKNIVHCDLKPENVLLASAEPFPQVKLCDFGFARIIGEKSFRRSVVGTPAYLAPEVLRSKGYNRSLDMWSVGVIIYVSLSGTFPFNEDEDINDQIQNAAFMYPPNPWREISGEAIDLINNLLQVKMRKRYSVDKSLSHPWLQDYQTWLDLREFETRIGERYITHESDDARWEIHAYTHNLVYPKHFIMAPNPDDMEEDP
The settings on record: at 0.1 µM.

For assay [13], the target named is T4, Serine/threonine-protein kinase D3 (Homo sapiens). The settings on record: at 1 µM.
Assay [14] concerns the target T5, cGMP-dependent protein kinase 1 (Homo sapiens) (UniProt Q13976).
T5 sequence (whole entry): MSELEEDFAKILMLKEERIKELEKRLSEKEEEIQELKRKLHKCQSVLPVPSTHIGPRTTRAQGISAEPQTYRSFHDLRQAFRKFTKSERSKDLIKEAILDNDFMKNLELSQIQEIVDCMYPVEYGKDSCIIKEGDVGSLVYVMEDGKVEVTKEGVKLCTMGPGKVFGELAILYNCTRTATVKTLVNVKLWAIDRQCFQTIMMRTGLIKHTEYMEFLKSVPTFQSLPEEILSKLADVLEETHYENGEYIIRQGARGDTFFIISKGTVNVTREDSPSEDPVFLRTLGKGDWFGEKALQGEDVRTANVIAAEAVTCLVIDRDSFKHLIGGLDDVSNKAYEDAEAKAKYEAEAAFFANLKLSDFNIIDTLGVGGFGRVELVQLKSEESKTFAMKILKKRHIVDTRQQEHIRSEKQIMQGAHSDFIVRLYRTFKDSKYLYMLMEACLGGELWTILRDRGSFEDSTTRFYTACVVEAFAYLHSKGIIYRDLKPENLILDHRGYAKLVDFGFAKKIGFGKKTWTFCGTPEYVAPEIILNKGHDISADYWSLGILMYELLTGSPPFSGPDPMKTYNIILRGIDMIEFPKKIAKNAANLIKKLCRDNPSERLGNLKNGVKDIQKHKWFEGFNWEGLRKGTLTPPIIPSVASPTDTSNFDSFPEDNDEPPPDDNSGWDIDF
The settings on record: at 0.1 µM.

The target of assay [15] is T5, cGMP-dependent protein kinase 1 (Homo sapiens). The settings on record: at 1 µM.
For assay [16], the target named is T6, cGMP-dependent protein kinase 2 (Homo sapiens) (UniProt Q13237).
T6 sequence (whole entry): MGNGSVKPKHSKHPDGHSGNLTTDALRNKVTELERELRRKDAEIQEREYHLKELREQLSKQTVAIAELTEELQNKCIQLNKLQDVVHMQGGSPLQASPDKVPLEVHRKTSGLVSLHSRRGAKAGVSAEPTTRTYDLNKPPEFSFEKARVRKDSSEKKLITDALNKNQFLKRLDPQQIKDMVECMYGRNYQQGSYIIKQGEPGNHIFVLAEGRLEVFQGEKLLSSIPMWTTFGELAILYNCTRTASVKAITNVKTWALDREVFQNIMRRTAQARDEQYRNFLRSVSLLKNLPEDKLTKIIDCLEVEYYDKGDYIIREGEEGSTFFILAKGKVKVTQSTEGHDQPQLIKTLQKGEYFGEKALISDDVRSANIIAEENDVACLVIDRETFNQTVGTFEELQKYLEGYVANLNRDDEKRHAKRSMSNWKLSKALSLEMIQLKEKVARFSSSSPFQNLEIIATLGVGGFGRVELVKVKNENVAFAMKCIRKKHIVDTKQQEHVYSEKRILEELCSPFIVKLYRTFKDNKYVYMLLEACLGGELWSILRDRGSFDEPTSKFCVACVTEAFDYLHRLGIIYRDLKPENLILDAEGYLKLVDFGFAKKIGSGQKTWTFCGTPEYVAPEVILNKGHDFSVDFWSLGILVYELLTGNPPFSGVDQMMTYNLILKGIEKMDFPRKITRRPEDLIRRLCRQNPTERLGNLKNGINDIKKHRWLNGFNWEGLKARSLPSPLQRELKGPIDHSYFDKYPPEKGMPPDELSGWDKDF
Particulars: at 0.1 µM.

The target of assay [17] is T6, cGMP-dependent protein kinase 2 (Homo sapiens). The settings on record: at 1 µM.
In assay [18] the target is T7, cAMP-dependent protein kinase catalytic subunit PRKX (Homo sapiens) (UniProt P51817).
T7 sequence (whole entry): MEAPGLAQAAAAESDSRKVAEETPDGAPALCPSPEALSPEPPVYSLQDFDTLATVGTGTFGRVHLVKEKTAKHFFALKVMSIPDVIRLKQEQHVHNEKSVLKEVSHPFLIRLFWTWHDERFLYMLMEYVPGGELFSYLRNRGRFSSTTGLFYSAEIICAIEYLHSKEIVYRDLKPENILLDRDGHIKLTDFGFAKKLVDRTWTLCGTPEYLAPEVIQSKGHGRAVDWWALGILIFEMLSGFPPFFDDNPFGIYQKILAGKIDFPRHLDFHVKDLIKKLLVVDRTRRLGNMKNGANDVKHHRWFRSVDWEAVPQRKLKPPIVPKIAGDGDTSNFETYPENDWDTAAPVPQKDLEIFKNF
The settings on record: at 0.1 µM.

In assay [19] the target is T7, cAMP-dependent protein kinase catalytic subunit PRKX (Homo sapiens). Particulars: at 1 µM.
Assay [20] has as its target Rho-associated protein kinase 1 (Homo sapiens) (UniProt Q13464). The settings on record: at 0.1 µM.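 Further: values are mean percent inhibition of ROCK1.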

Chain of Protein kinase C theta type (Homo sapiens) (Q04759 whole entry, looked up): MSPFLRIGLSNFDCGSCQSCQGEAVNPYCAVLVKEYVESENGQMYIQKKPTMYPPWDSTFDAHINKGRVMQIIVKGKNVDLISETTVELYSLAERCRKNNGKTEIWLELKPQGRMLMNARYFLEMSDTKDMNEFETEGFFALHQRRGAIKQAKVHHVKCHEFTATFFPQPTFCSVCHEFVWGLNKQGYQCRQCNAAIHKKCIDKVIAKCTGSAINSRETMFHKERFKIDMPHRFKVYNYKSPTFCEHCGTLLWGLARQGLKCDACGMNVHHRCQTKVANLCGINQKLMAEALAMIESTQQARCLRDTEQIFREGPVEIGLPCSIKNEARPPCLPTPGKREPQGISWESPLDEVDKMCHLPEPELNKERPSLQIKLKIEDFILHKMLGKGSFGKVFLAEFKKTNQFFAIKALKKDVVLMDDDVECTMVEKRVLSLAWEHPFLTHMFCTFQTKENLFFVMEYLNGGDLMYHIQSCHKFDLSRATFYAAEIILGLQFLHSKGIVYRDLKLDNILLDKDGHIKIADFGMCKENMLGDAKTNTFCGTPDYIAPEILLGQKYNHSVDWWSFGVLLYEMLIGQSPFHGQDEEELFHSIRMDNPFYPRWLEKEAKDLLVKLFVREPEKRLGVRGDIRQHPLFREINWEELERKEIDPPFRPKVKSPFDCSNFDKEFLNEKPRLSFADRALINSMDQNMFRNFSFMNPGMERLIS
Chain of Protein kinase C beta type (Homo sapiens) (P05771 2-671 limits assumed): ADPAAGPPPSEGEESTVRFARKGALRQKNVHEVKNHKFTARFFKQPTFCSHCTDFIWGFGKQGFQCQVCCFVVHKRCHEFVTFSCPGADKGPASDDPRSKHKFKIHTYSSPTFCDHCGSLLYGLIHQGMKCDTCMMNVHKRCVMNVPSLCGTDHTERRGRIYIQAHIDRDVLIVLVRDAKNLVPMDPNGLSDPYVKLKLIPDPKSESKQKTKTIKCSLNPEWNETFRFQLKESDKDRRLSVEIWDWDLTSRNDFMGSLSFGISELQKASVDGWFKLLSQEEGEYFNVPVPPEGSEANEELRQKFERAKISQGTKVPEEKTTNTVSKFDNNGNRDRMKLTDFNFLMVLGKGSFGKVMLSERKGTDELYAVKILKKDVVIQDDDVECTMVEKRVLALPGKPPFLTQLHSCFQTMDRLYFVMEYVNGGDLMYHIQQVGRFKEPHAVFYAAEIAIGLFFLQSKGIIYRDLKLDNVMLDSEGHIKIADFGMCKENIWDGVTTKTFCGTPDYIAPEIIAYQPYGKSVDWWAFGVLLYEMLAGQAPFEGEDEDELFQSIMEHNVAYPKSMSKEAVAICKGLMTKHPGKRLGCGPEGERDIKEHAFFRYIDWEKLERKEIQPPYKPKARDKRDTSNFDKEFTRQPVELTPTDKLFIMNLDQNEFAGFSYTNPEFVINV
Chain of Rho-associated protein kinase 1 (Homo sapiens) (Q13464 2-1354 limits assumed): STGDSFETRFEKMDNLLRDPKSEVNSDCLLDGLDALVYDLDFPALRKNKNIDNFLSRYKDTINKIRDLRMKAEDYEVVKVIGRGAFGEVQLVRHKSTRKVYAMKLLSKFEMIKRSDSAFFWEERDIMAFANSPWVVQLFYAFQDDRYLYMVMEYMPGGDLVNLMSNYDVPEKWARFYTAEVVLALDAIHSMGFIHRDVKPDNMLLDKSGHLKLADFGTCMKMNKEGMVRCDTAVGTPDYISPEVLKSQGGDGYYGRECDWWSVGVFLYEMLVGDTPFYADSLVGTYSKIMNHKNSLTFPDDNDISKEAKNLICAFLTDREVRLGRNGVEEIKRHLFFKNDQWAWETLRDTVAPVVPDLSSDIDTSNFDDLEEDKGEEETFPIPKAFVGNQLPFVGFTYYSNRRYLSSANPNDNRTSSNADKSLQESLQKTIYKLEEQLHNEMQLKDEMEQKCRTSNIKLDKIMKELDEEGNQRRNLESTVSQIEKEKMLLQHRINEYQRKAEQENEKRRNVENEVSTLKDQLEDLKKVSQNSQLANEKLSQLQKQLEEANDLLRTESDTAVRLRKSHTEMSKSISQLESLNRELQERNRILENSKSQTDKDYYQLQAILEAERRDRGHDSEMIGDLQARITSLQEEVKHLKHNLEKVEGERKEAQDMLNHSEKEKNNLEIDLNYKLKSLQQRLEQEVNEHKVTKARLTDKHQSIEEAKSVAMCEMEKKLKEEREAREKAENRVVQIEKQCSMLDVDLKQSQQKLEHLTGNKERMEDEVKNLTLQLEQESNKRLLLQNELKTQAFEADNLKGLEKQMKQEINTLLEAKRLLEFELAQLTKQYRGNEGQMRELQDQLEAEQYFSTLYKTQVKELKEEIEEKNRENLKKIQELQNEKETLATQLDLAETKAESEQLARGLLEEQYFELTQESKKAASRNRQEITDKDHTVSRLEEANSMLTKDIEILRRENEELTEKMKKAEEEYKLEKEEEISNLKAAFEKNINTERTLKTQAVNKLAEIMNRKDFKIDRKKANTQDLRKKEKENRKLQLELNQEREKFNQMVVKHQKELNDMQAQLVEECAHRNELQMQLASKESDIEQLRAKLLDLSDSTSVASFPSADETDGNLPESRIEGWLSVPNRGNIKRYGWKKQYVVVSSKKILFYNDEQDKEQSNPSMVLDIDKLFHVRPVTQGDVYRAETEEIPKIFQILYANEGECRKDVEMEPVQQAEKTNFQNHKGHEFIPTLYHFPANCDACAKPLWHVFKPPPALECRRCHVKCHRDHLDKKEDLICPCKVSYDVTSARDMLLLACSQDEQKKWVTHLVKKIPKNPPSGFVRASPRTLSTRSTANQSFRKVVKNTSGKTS

With `CCC(=O)Nc1ccc(C)c(-c2ccc(C(=O)NCC3CC3)cc2)c1`, the inhibition in [1] turned out to be 2.13%; in assay [2], 0.11%; in [3], 0.41%; in assay [4], 1.23%; in assay [5] it was 1.92%; in assay [6] it was 0.61%. Also, the inhibition came to 1.48% in assay [7]; 2.88% in [8]; 2.86% in assay [9]; 1.86% in [10]; 0.39% in assay [11]; 2.64% in assay [12]. The inhibition in assay [13] amounted to 2.11%; in assay [14] it was 2.33%; in assay [15] it was 2.99%; in [16], 1.03%; in [17] it was 3.23%; in [18], 0.64%. Moreover, the inhibition amounted to 1.66% in assay [19] and 2.95% in assay [20].
In the case of `COc1ccc(C2=C(N3CCc4ccccc43)C(=O)NC2=O)cc1`, the inhibition in assay [1] stood at 3.73%; in assay [2] it was 2.04%; in assay [3], 2.17%; in [4] it was 2.55%; in [5], 5.71%; in assay [6], 1.22%. Besides, the inhibition in assay [7] came out at 3.96%; in [8], 4.69%; in [9] it was 9.24%; in [10], 5.06%; in [11] it was 7.9%; in assay [12] it was 4.84%. Also, the inhibition in assay [13] came out at 8.41%; in assay [14], 1.67%; in [15] it was 6.23%; in assay [16] it was 1.42%; in assay [17], 4.94%; in [18], 2.47%. Also, the inhibition in [19] amounted to 2.49%; in assay [20], 0.56%.

Broadly, the inhibition is how much of the control response was suppressed.
